Shown are actives, neighbours in structure and some others; about 3% of the full set was active somewhere.
NALP1 inh – NALP1 inflammasome inhibitors in reconstituted yeast, colorimetric, S. cerevisiae, triplicate retest; hit rate 0.61% among 280,000; inhibition, % at 10 µM; S. cerevisiae NALP1/ASC/caspase-1 growth, X-gal OD620, 72 h; in the data active = inhibition mostly above about 24%, no sharp cut-off; inactive = mostly below about 32%
CHT block – inhibitors of human choline transporter CHT. High affinity choline transporter 1 (Homo sapiens), Q9GZV3. B-score at 10 µM. hit rate 0.86% among 310,000. CHT-expressing cells, membrane potential dye, choline response; stronger effect = lower value;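 active = B-score over 3 SD under the library average, and starting fluorescence ratio not unusually high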;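 also: choline stimulus applied at its EC90 after an EC20 pre-addition; B-score computed on integrated fluorescence ratio after choline addition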
Target sequence (Q9GZV3 whole entry, looked up): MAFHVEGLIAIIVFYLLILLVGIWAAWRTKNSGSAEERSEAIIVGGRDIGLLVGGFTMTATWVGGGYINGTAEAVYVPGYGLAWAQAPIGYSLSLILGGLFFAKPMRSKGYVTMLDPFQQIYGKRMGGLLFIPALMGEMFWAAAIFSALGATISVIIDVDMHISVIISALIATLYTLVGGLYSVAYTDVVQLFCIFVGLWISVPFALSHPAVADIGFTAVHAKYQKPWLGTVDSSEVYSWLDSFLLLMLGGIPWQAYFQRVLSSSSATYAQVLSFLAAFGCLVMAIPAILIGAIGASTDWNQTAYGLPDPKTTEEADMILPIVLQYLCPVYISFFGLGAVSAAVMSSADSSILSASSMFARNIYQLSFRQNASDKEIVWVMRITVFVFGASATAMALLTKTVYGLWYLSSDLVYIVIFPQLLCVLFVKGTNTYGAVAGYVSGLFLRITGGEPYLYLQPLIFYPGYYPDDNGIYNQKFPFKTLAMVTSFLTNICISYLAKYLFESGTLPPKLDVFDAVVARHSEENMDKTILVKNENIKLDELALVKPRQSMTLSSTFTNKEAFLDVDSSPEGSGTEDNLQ
Bfl-1 A1 inh – caspase 3/7 activation in MEF A1-2A-BIM cells, primary screen, A1 inhibitor project, cell-based, luminescence, HTS; Caspase-Glo 3/7 luminescence, 3 h; percent of clofoctol response, vehicle zero; caspase activation, % (test concentration not listed); hit rate 0.066% among 330,000; AID 2462, 2010;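 active = over half of replicate activation scores above 10%, or exactly half above 10 with the replicate mean above 10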
CHT allo act – CHT positive allosteric modulators, primary screen, cell-based, membrane potential dye, choline EC20 | High affinity choline transporter 1 (Homo sapiens), Q9GZV3 | CHT-expressing cells; stronger effect = higher value; LV-AA mutant CHT in HEK293 cells | B-score at 10 µM | hit rate 0.49% among 310,000;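 active = initial fluorescence not abnormally high and integrated response B-score, plate-corrected, over 3 SD above library mean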
NLRP3 yeast inh – NALP3 inflammasome inhibitors in reconstituted yeast, primary screen, luminescence, uHTS | Yeast reconstituted NLRP3/ASC/caspase-1, beta-gal luminescence, 24 h | inhibition, % at 10 µM | hit rate 0.39% among 330,000 | AID 2825, 2010;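 active = inhibition of 50% or more; inactive = inhibition below 50%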
Mot1-301 SUMO – yeast Mot1-301 growth rescue at high temperature, primary screen, SUMOylation pathway inhibitor project, S. cerevisiae, ATP luminescence, 38.5C. hit rate 1% among 320,000. S. cerevisiae Mot1-301 growth rescue; percent above DMSO median, 100 means doubled. growth rescue, % at 18.8 µM;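 active = every valid replicate shows activation above 250% relative to neutral control wells; inactive = the rest, any valid replicate at or below 250%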
NALP3 confirm – NALP3 inhibitors retested in yeast, confirmation, luminescence, single concentration. AID 435006, 2010. hit rate 81% among 1,300. inhibition, % at 10 µM. shares compounds with NLRP3 yeast inh. yeast expressing human NALP3; in the data active = inhibition above about 48%
Casp1 ASC ctr – CASP1-PYCARD signaling inhibition in yeast, confirmatory test, counterassay for NLRP3 inhibitor program, one-dose | hit rate 66% among 1,000 | AID 488784, 2010 | inhibition, % at 10 µM | yeast expressing Caspase-1-ASC, luminescence counter screen | shares compounds with NLRP3 yeast inh
NALP3 yeast rt – NALP3 inhibitors in yeast, repeat test, confirmation, luminescence, single concentration, retest. shares compounds with NLRP3 yeast inh. hit rate 53% among 1,000. AID 488794, 2010. yeast expressing human NALP3, luminescence read-out. inhibition, % at 10 µM
Hits are given with their value; i = inactive; nt = no result shown. Rule as the data show it, unless noted: active = inhibition above about 50%; inactive = the rest.

SMILES	NALP1 inh	CHT block	Bfl-1 A1 inh	CHT allo act	NLRP3 yeast inh	Mot1-301 SUMO	NALP3 confirm	Casp1 ASC ctr	NALP3 yeast rt
N/C(Cc1ccc(Cl)cc1)=N\OC(=O)c1cccc2ccccc12	i	i	i	i	57.2	i	45.1	54.7	51.2
Cc1ccc2cc(CN(CC3CCCO3)C(=O)NC3CCCCC3)c(=O)[nH]c2c1C (configuration not stated)	i	i	i	i	i	i	nt	nt	nt
C(=C\c1nc2ccccc2[nH]1)/c1ccccc1	i	i	i	i	61	i	84	60	57
CN(C)c1ccc(N=Nc2cccc(F)c2)cc1	i	i	i	i	52	i	i	51	i
COc1ccccc1-c1cc(C(=O)NC2CCCC2)no1	i	i	i	i	53	i	50	50	i
O=C(Nc1ccc(N2CCOCC2)cc1)C1CCCCC1	i	i	i	i	i	i	nt	nt	nt
S=C(NCCSCc1ccc(Cl)c(Cl)c1)Nc1ccccc1	nt	i	i	i	61.5	i	71.1	58.2	i
CCC1(c2ccccc2)NC(=O)N(CC(=O)Nc2ccc(Cl)c(S(=O)(=O)N3CCCCC3)c2)C1=O (configuration not stated)	nt	i	i	i	i	i	nt	nt	nt
Nc1ccc(N2CCCC2)c(S(=O)(=O)Nc2cccc(C(F)(F)F)c2)c1	nt	nt	i	nt	i	i	nt	nt	nt
CCS(=O)(=O)c1ccc2oc(Nc3ccc(OC)cc3)nc2c1	i	i	i	i	i	i	i	nt	nt
Oc1ccc(Oc2ccc(Oc3ccc(O)cc3)cc2)cc1	38	i	i	i	79	i	83	93	85
CCOC(=O)c1c(NC(=O)CN2C(=O)C(=O)N(C(C)C)C2=O)sc(C)c1CC	nt	nt	i	nt	i	i	nt	nt	nt
COC(=O)c1ccccc1OCC(=O)NC1CCCCC1	i	i	i	i	77.4	i	84.7	88.8	71.2
CC1(C)CC(=O)C2=C(C1)OC1=C(C(=O)CC(C)(C)C1)C2c1ccc(O)cc1O	i	i	i	i	56	i	56	57	i
CCOC(=O)C/C(C)=N/NC(=O)CNc1cccc(Cl)c1C	i	i	i	i	i	i	nt	nt	nt
COc1cccc2cc(-c3ccccc3)c(=O)oc12	i	i	i	i	54	i	72	58	50
Cc1ccc(C(=O)/C=C2/NC(=O)CS2)cc1	i	i	i	i	60.9	i	66.9	52.0	53.7
CC1CCc2c(C(=O)Nc3nccs3)csc2C1 (configuration not stated)	i	i	i	i	58	i	69	77	i
COc1ccccc1-c1sc2cc3c(cc2c1-c1ccc(OCCN2CCCCC2)cc1)OCO3	nt	nt	i	nt	64.1	i	48.6	i	i
CN1C2=NCCN2C(=O)c2cc(Cl)ccc21	i	i	i	i	i	i	nt	nt	nt
CN1CCN(c2ccc(CNS(=O)(=O)c3ccc(F)cc3Cl)cc2)CC1	i	i	i	i	i	i	nt	nt	nt
O=C(c1csc2c1CCCC2)N1CCN(c2cccc(C(F)(F)F)c2)CC1	i	i	i	i	i	i	i	nt	nt
O=c1cc(-c2ccc(O)cc2)oc2ccc3ccccc3c12	nt	nt	i	nt	60.9	i	80.8	58.0	54.1
CCOc1ccc(N2C(=O)CC(Cc3cc(C)cc(C)c3)C2=O)cc1 (configuration not stated)	i	i	i	i	i	i	nt	nt	nt
CC(C)(C)OC(=O)C[C@@H]1C/C=C\C[C@H](CC(=O)N(CCO)Cc2ccccc2)C(=O)NCCOC1=O	nt	nt	nt	nt	i	nt	nt	nt	nt
SMILES	NALP1 inh	CHT block	Bfl-1 A1 inh	CHT allo act	NLRP3 yeast inh	Mot1-301 SUMO	NALP3 confirm	Casp1 ASC ctr	NALP3 yeast rt
COc1ccc(-c2nc3ccccc3s2)cc1O	i	i	i	i	73.4	i	46.4	73.0	64.2
CCCc1nnc(SCC(=O)N2CCCC(C)C2)n1CCOC (configuration not stated)	i	i	i	i	i	i	nt	nt	nt
O=C(NCc1nc(-c2ccc(C(F)(F)F)cc2)no1)c1cccs1	nt	i	i	i	i	i	nt	nt	nt
COC(=O)c1sccc1NC(=O)c1ccc(Br)o1	i	i	i	i	53	i	i	i	i
CC(C)=CCC12Oc3cc(O)ccc3C1(O)Oc1cc(O)c([C@H]3C=C(C)CC(c4ccc(O)cc4O)[C@H]3C(=O)c3ccc(O)cc3O)c(O)c1C2=O (some centres not stated)	nt	i	i	i	i	i	nt	nt	nt
NS(=O)(=O)c1ccc(NNC(=O)c2ccccc2)cc1	nt	i	i	i	i	i	nt	nt	nt
Cc1nc2nc[nH]n2c(=O)c1NS(=O)(=O)c1ccc(F)cc1	i	i	i	i	i	i	nt	nt	nt
COc1cc(Cl)c(S(=O)(=O)N2CCCC2)cc1Cl	i	i	i	i	66.4	i	70.1	nt	nt
O=C(CN1CCCCCCC1)Nc1cc(Cl)cc(Cl)c1	i	i	i	i	51.0	nt	i	nt	nt
CC(=O)NC(CC(=O)OC(C)C(=O)Nc1ncc(Cl)cc1Cl)c1ccccc1 (configuration not stated)	i	i	i	i	i	i	nt	nt	nt
Cc1cc(C(=O)Nc2ccc(Br)cn2)sc1C	nt	nt	i	nt	59	i	61	57	56
O=C(NCc1ccccc1)c1c[nH]c2ccccc2c1=O	i	i	i	i	i	i	nt	nt	nt
COc1ccc(C(=O)c2ccccc2)c(OCC(=O)NC2CC2)c1	i	i	i	i	52.4	nt	69.8	nt	nt
COc1ccc2cc(-c3ccccc3)c(=O)oc2c1	i	i	i	i	63	i	75	68	63
CCOc1ccc(N(CC(=O)Nc2ccc(OC)cc2)S(=O)(=O)c2c(C)noc2C)cc1	i	i	i	i	i	i	nt	nt	nt
O=C(CSc1nnnn1-c1ccc(Cl)cc1)NC1CCS(=O)(=O)C1 (configuration not stated)	nt	nt	i	nt	i	i	nt	nt	nt
CCN(CC)c1ccc(/C=N\NC(N)=O)cc1	i	i	i	i	i	i	nt	nt	nt
Cn1ccs/c1=N\C(=O)Nc1cccc(C(F)(F)F)c1	i	i	i	i	i	i	nt	nt	nt
Oc1cccc(-c2nc3ccccc3s2)c1	i	i	i	i	72.9	i	84.2	81.9	68.7
COc1ccc(C)cc1NC(=O)C1CCN(S(=O)(=O)c2ccc3c(c2)C(C)(C)C(=O)N3C)CC1	i	i	i	i	80	i	i	i	i
Nc1ccc(Br)cc1-c1nc2ccccc2[nH]c1=O	i	i	i	i	53.9	nt	i	nt	nt
CC(Oc1cccc(Cl)c1)C(=O)Nc1nc(-c2ccccn2)cs1 (configuration not stated)	nt	i	i	i	50	i	64	74	61
O=C(COc1ccc(Cl)cc1[N+](=O)[O-])NC1CCCCC1	i	i	i	i	53.4	i	i	58.0	i
O=C1CS/C(=C/C(=O)c2cccc(Cl)c2)N1	i	i	i	i	66.0	i	72.3	53.5	58.9
O=C(Nc1ccc(Br)cn1)c1ccc(Br)s1	i	i	i	i	i	i	nt	nt	nt
